Laboratory results taken from PubChem BioAssay (EPA / NIEHS).
Active and inactive are the calls of the source. Rule for the calls: active = hit-call score of the fitted dose curve at least 0.9, where 1 is the maximum; inactive = score below 0.9.

How the values were obtained:
Conditions in all cases: mRNA level, 48 h; actives raise or lower the signal
[1] = read-out: Forkhead box O3 (FOXO3), FOXO3 (gene 2309); assay: LTEA_HepaRG_FOXO3: Life Technologies and Expression Analysis (LTEA) Assay for Forkhead box O3 (FOXO3) using HepaRG (AID 2283459)
In short: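 FOXO3 transcript measured by qRT-PCR (normalized to ACTB, GAPDH, POLR2A) after 48 h exposure of HepaRG cells in serum-free induction medium. Duplicates, eight half-log concentrations up to 100 uM, 0.5% DMSO; gain or loss fitted against DMSO.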

[2] = read-out: ABC Transporter (ABCB1), ABCB1 (gene 5243); assay: LTEA_HepaRG_ABCB1: Life Technologies and Expression Analysis (LTEA) Assay for ABC Transporter (ABCB1) using HepaRG (AID 2283460)
In short: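 ABCB1 transcript level measured by TaqMan qRT-PCR against three housekeeping genes after 48 h chemical exposure of differentiated HepaRG cells. Top concentration 100 uM, half-log steps, eight points, 0.5% DMSO vehicle; bidirectional fit relative to DMSO.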

[3] = read-out: growth arrest and DNA damage 45 (GADD45B), GADD45B (gene 4616); assay: LTEA_HepaRG_GADD45B: Life Technologies and Expression Analysis (LTEA) Assay for growth arrest and DNA damage 45 (GADD45B) using HepaRG (AID 2283461)
In short: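 Human HepaRG monolayers receive chemicals for 48 h at eight half-log concentrations, highest 100 uM, in 0.5% DMSO. Expression is measured by TaqMan qRT-PCR and normalized to ACTB, GAPDH and POLR2A.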

[4] = read-out: ABC Transporter (ABCC3), ABCC3 (gene 8714); assay: LTEA_HepaRG_ABCC3: Life Technologies and Expression Analysis (LTEA) Assay for ABC Transporter (ABCC3) using HepaRG (AID 2283462)
In short: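 Transcriptional change of ABCC3 in HepaRG after 48 h treatment, determined by qRT-PCR normalized to endogenous controls. Concentrations spanned eight half-log steps to 100 uM in 0.5% DMSO.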

[5] = read-out: ABC Transporter (ABCB11), ABCB11 (gene 8647); assay: LTEA_HepaRG_ABCB11: Life Technologies and Expression Analysis (LTEA) Assay for ABC Transporter (ABCB11) using HepaRG (AID 2283463)
In short: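 ABCB11 transcript levels quantified by TaqMan qRT-PCR against three housekeeping genes after 48 h chemical exposure of HepaRG cultures. Concentrations up to 100 uM in half-log steps, 0.5% DMSO vehicle; both induction and suppression scored.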

[6] = read-out: ABC Transporter (ABCC2), ABCC2 (gene 1244); assay: LTEA_HepaRG_ABCC2: Life Technologies and Expression Analysis (LTEA) Assay for ABC Transporter (ABCC2) using HepaRG (AID 2283464)
In short: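 After plating and 48 h culture, HepaRG medium is replaced with serum-free induction medium and chemicals are added (8 concentrations, max 100 uM, 0.5% DMSO) for 48 h. Total RNA then undergoes qRT-PCR for ABCC2 with housekeeping normalization.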

[7] = read-out: Broad substrate specificity ATP-binding cassette transporter ABCG2 (Homo sapiens) (UniProt Q9UNQ0); assay: LTEA_HepaRG_ABCG2: Life Technologies and Expression Analysis (LTEA) Assay for ABC Transporter (ABCG2) using HepaRG (AID 2283465)
In short: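 ABCG2 transcript was quantified by TaqMan qRT-PCR against three housekeeping genes in HepaRG cells. Cells were treated in duplicate for 48 h across an 8-point half-log series up to 100 uM, with 0.5% DMSO vehicle. Gain or loss versus DMSO was fit.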

[8] = read-out: ATP-citrate lyase (ACLY), ACLY (gene 47); assay: LTEA_HepaRG_ACLY: Life Technologies and Expression Analysis (LTEA) Assay for ATP-citrate lyase (ACLY) using HepaRG (AID 2283466)
In short: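 ACLY mRNA quantified by qRT-PCR on Fluidigm arrays against three housekeeping genes, after 48 h chemical treatment of HepaRG cells (top concentration 100 uM, half-log steps, 0.5% DMSO vehicle). Up- or down-regulation fitted relative to DMSO.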

[9] = read-out: Alkaline Phosphatase, Placental (ALPP) gene, ALPP (gene 250); assay: LTEA_HepaRG_ALPP: Life Technologies and Expression Analysis (LTEA) Assay for Alkaline Phosphatase, Placental (ALPP) gene using HepaRG (AID 2283468);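 for AC50: differentiated human HepaRG liver cells in serum-free induction medium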
In short: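 Using human liver HepaRG cells, chemicals are tested in duplicate over 48 h at half-log concentrations topping at 100 uM; phenobarbital 1 mM serves as induction control. ALPP mRNA change by qRT-PCR, bidirectional fit against vehicle.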

[10] = read-out: Bcl-2 (BAD) gene, BAD (gene 572); assay: LTEA_HepaRG_BAD: Life Technologies and Expression Analysis (LTEA) Assay for Bcl-2 (BAD) gene using HepaRG (AID 2283469)
In short: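 Read-out: qRT-PCR of BAD mRNA, normalized to three housekeeping genes. Human HepaRG cultures got 48 h chemical exposure in 0.5% DMSO, duplicate eight-point half-log series topping at 100 uM. Gain or loss of signal fitted versus DMSO vehicle.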

[11] = read-out: Bcl-2 (BAX) gene, BAX (gene 581); assay: LTEA_HepaRG_BAX: Life Technologies and Expression Analysis (LTEA) Assay for Bcl-2 (BAX) gene using HepaRG (AID 2283470)
In short: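 qRT-PCR read-out of BAX mRNA, normalized to three housekeeping genes, after 48 h chemical exposure of human HepaRG cells in serum-free induction medium; eight-point half-log series, top 100 uM, 0.5% DMSO vehicle; bidirectional fit versus DMSO.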

[12] = read-out: adenosine kinase (ADK) gene, ADK (gene 132); assay: LTEA_HepaRG_ADK: Life Technologies and Expression Analysis (LTEA) Assay for adenosine kinase (ADK) gene using HepaRG (AID 2283471)
In short: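 HepaRG (human liver), 48 h chemical exposure, 8-pt half-log series, top 100 uM, 0.5% DMSO vehicle. Readout: ADK mRNA by qRT-PCR vs housekeeping genes; bidirectional curve fit relative to DMSO baseline.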

[13] = read-out: Alpha-fetoprotein (AFP) gene, AFP (gene 174); assay: LTEA_HepaRG_AFP: Life Technologies and Expression Analysis (LTEA) Assay for Alpha-fetoprotein (AFP) gene using HepaRG (AID 2283472)
In short: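 qRT-PCR (Fluidigm TaqMan) readout of AFP transcript, normalized to three housekeeping genes, fitted bidirectionally against 0.5% DMSO baseline. HepaRG cells received chemicals for 48 h in serum-free induction medium, top concentration 100 uM, half-log steps.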

BCL2L11 (gene 10018) = assay: LTEA_HepaRG_BCL2L11: Life Technologies and Expression Analysis (LTEA) Assay for Bcl-2 (BCL2L11) gene using HepaRG (AID 2283473)
In short: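 Human hepatic HepaRG cultures are treated 48 h with test chemicals (maximum 100 uM, 0.5% DMSO vehicle). Expression of BCL2L11 is measured by qRT-PCR against ACTB, GAPDH and POLR2A, with activity in either direction scored relative to vehicle.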

[14] = read-out: Apolipoprotein A-V (APOA5) gene, APOA5 (gene 116519); assay: LTEA_HepaRG_APOA5: Life Technologies and Expression Analysis (LTEA) Assay for Apolipoprotein A-V (APOA5) gene using HepaRG (AID 2283474)
In short: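 Concentration-response of APOA5 expression in HepaRG: eight half-log doses to 100 uM, 48 h, qRT-PCR normalized to ACTB/GAPDH/POLR2A, bidirectional fitting with 0.5% DMSO as baseline.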

[15] = read-out: Apoptosis regulator Bcl-2 (Homo sapiens) (UniProt P10415); assay: LTEA_HepaRG_BCL2: Life Technologies and Expression Analysis (LTEA) Assay for Bcl-2 gene using HepaRG (AID 2283475);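 note: BCL2 transcript by TaqMan qRT-PCR normalised to ACTB GAPDH and POLR2A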
In short: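 qRT-PCR read-out (Fluidigm TaqMan) of BCL2 transcript, normalised to three housekeeping genes, after 48 h chemical exposure of HepaRG cells; 8-point half-log series, top 100 uM, 0.5% DMSO vehicle. Gain or loss of signal fitted relative to DMSO baseline.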

[16] = read-out: Bcl-2 (BID) gene, BID (gene 637); assay: LTEA_HepaRG_BID: Life Technologies and Expression Analysis (LTEA) Assay for Bcl-2 (BID) gene using HepaRG (AID 2283476)
In short: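 HepaRG, 48 h exposure, 8-pt half-log series, top 100 uM, 0.5% DMSO vehicle, duplicates. Readout: BID mRNA by TaqMan qRT-PCR; housekeeping-normalized; bidirectional curve fit vs DMSO baseline.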

[17] = read-out: Peroxisomal acyl-coenzyme A oxidase 1 (ACOX1) gene, ACOX1 (gene 51); assay: LTEA_HepaRG_ACOX1: Life Technologies and Expression Analysis (LTEA) Assay for Peroxisomal acyl-coenzyme A oxidase 1 (ACOX1) gene using HepaRG (AID 2283467)
In short: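 ACOX1 transcript levels were quantified by TaqMan qRT-PCR against three housekeeping genes after 48 h chemical exposure of differentiated human HepaRG cells. Exposure used eight half-log steps topping at 100 uM, 0.5% DMSO vehicle, in duplicate. Bidirectional curve fits were made relative to DMSO.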

Measured: AC50

Sequence of Broad substrate specificity ATP-binding cassette transporter ABCG2 (Homo sapiens) (Q9UNQ0 whole entry, looked up): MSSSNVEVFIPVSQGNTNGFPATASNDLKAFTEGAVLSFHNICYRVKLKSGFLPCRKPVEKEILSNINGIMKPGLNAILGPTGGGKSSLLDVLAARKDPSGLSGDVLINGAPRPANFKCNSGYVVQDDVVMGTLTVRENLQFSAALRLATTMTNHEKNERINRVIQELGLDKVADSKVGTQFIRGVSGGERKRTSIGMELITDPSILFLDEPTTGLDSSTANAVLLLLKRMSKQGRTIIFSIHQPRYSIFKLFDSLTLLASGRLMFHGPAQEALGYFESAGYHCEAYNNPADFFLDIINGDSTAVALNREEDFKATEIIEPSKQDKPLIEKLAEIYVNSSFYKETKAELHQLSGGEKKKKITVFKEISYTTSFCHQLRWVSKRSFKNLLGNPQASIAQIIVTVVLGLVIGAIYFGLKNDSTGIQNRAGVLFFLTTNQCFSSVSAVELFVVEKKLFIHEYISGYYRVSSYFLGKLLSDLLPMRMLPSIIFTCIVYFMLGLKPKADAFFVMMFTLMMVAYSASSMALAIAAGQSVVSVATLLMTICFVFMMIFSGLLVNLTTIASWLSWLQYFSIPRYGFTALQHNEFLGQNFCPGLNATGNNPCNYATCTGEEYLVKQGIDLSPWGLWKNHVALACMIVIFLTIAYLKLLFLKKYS
Sequence of Apoptosis regulator Bcl-2 (Homo sapiens) (P10415 whole entry, looked up): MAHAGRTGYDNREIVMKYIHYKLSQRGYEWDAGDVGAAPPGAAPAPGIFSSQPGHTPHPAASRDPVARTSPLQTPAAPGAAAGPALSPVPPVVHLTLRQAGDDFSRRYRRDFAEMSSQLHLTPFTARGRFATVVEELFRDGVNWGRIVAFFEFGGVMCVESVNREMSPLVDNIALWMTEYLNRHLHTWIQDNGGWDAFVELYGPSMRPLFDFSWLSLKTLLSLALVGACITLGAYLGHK

CCCN(CCC)c1c([N+](=O)[O-])cc(C(F)(F)F)c(N)c1[N+](=O)[O-]
active: [1] 50 µM | [2] 18 µM | [5] 22 µM | [6] 25.4 µM | [13] 34.4 µM | [14] 50 µM
not listed: [17]
inactive: all other assays above

C#C[C@]1(O)CC[C@H]2[C@@H]3CCC4=CC(=O)CC[C@@H]4[C@H]3CC[C@@]21CC
active: [2] 0.156 µM | [5] 0.0365 µM
not listed: [6]
inactive: all other assays above

CC1(C)C(C=C(Cl)Cl)C1C(=O)OCc1cccc(Oc2ccccc2)c1 (configuration not stated)
not listed: [6]
inactive: all other assays above

CCOC(=O)c1ccc(O)cc1
not listed: [6]
inactive: all other assays above

CCC(C)OC(=O)N1CCCCC1CCO (configuration not stated)
not listed: [6]
inactive: all other assays above

S=C([S-])NCCNC(=S)[S-].[Mn+2]
inactive: [7] | [9] | [10] | [11] | BCL2L11 (gene 10018) | [15] | [16]
active: [1] 3.51 µM | [2] 3.47 µM | [3] 5.56 µM | [4] 2.06 µM | [5] 1.85 µM | [8] 0.871 µM | [12] 0.628 µM | [13] 3.16 µM | [14] 3.64 µM

CCSC(=O)N(CC(C)C)CC(C)C
not listed: [6] | [17]
inactive: all other assays above

C=CCOC(Cn1ccnc1)c1ccc(Cl)cc1Cl (configuration not stated)
active: [3] 91.3 µM | [4] 35.5 µM | [6] 37.9 µM | [7] 2.47 µM | [9] 50 µM | [11] 33.9 µM | [13] 25.9 µM | BCL2L11 (gene 10018) 88.6 µM | [15] 13.7 µM
inactive: [1] | [2] | [8] | [10] | [12] | [16]
